Screening data deposited in PubChem by National Center for Advancing Translational Sciences (NCATS).
TRHR enhancer-1: qHTS for Small Molecule Agonists and Allosteric Enhancers of Human TRH Receptor: Primary Screen for Enhancers; Thyrotropin-releasing hormone receptor (Homo sapiens), P34981; 0.66% of 360,000 active; TRHR cells, fluo-8 calcium fluorescence, EC20 TRH enhancement; enhancement, % at 2 µM; in the data active = enhancement above about 30%; also: 0% is about no effect
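Enhancer read-out: after compound pinning and an initial kinetic agonist-mode read, an EC20 of TRH (10 nM final) was injected and fluo-8 calcium signal (Ex 480/Em 530) followed at 1 s/cycle for 100 cycles in TRHR-expressing cells.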
D1 antagonist: Antagonist of Human D 1 Dopamine Receptor: qHTS | D(1A) dopamine receptor (Homo sapiens), P21728 | HEK293 TREx D1 cells, calcium flux, dopamine EC80; active compounds read low | activity change, negative = inhibition, % at 10 µM | 3.2% of 360,000 active; in the data active = activity change below about -30%; also: % is scaled to controls: 0 for no effect and ±100 for the full control effect
Target sequence (P21728 whole entry, looked up): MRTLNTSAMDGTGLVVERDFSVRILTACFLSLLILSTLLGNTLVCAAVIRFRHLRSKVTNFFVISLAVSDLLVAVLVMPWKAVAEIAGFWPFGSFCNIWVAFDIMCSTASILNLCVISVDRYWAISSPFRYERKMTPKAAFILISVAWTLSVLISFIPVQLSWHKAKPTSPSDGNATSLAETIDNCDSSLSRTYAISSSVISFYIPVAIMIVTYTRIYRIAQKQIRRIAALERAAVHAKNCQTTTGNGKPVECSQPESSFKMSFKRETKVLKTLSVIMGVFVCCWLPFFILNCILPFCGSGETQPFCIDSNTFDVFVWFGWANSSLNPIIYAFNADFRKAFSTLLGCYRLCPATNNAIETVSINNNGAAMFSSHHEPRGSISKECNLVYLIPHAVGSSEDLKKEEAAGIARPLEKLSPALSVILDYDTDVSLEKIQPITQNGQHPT
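Kinetic fluorescence of a calcium dye serves as the read-out. D1-expressing Hek293 Trex cells, induced overnight at 30 C, are exposed to compound for 180 s before an EC80 dopamine addition, then read 180 s further.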
TRHR agonist-1: qHTS for Small Molecule Agonists and Allosteric Enhancers of Human TRH Receptor: Primary Screen for Agonists; TRHR cells, calcium flux fluo-8, FDSS agonist mode; 0.18% of 360,000 active; Thyrotropin-releasing hormone receptor (Homo sapiens), P34981; activation, % at 2 µM; in the data active = activation above about 30%; also: 0% is about no effect
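TRHR-expressing cells, plated overnight in medium with 10% serum, were loaded with fluo-8 calcium dye at room temperature. After a 10 s baseline, library compound was pin-added and calcium release was recorded kinetically (ex 480/em 530) as agonist response.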
D1 PAM: Potentiators of Human D1 Dopamine Receptor: qHTS | D(1A) dopamine receptor (Homo sapiens), P21728 | HEK293 TREx D1 cells, calcium flux, dopamine EC20 potentiation | potentiation, % at 10 µM | 0.036% of 360,000 active | AID 504651, 2011; in the data active = potentiation above about 30%; also: 0% is about no effect
D1 ag: Allosteric Agonists of the Human D1 Dopamine Receptor: qHTS; 1% of 360,000 active; HEK293 T-REx D1 cells, calcium flux, agonist mode; activation, % at 2 µM; in the data active = activation above about 30%; also: 0% is about no effect
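Inducible HEK293 T-REx D1 cells, force-coupled to calcium signalling, were plated at 4000 cells/well with tetracycline and held overnight at 30 C. After no-wash calcium dye loading, compound-evoked calcium rise over 180 s flagged agonists.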
TRHR enhancer-2: qHTS for Small Molecule Agonists and Allosteric Enhancers of Human TRH Receptor: Confirmation Screen for Enhancers; shares compounds with TRHR enhancer-1; TRH receptor cell assay, enhancer confirmation qHTS; activity change, negative = inhibition, % at 46.1 µM; 970 tested, under 10 active;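 also: compound effect scored on response to added TRH at EC20 of 10 nM; 0% is about no effect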
TRHR agonist-2: qHTS for Small Molecule Agonists and Allosteric Enhancers of Human TRH Receptor: Confirmation Screen for Agonists; 8% of 970 active; AID 493078, 2011; TRHR-expressing cells, agonist activation read-out; Potency, µM (series often up to 46.1 µM), without a hit: top-dose activation, usual class: activators; shares compounds with TRHR enhancer-1; also: potency is read from the fitted curve at half-maximal effect; 0% is about no effect; nearly all actives have a fitted effect of over 75% in size
Numbers without * were called inactive; ? = inconclusive; / = no result shown. Sampled rows, rich in hits. Any-hit rate of the full collection: about 4.6%. Unless noted, calls follow the shape of the dose curve; as a rule, active = well fitted curve in the direction sought with a large enough effect; inconclusive = small, poorly fitted or top-dose-only effect, or another doubt; inactive = no such curve, though single readings can be large; an effect the other way counts as inactive or inconclusive.

SMILES	TRHR enhancer-1	D1 antagonist	TRHR agonist-1	D1 PAM	D1 ag	TRHR enhancer-2	TRHR agonist-2
CN(C)c1ccc(/C=C2/C(=O)NC(=O)N(CCc3ccc(F)cc3)C2=O)cc1	-5.5	-1.5	0.4	-5.8	-0.7	/	/
Cc1ccc(N2C(=O)CC(=O)NC2=O)cc1	1.4	-8.9	-0.3	-4.8	4.8	/	/
COc1cc(CN2CCN(c3cc(C)ccc3C)CC2)ccc1O	6.0	-88.6*	-0.2	-8.2	7.0	/	/
CCCCn1c(O)c(/C=C/C=Nc2ccccc2)c(=O)[nH]c1=O	24.4	1.6	41.0*	-2.5	70.8*	5.5	16.4µM*
O=C(Cn1cc(C(=O)c2ccccc2)c2ccccc21)NCc1ccco1	56.2*	-17.3	-2.0	-5.4	6.5	-9.5	1.3%
Cc1ccc(/C=C2/Sc3ccc(C(=O)N4CCC5(CC4)OCCO5)cc3NC2=O)cc1	3.2	9.0	1.7	-2.0	3.2	/	/
Cc1cccc(N2C(=O)NC(=O)/C(=C/c3ccc(-c4ccc(C(=O)O)c(Cl)c4)o3)C2=O)c1	2.7	-1.4	2.8	-5.0	1.0	/	/
CC(Cc1ccccc1)N1C(=O)c2ccccc2C1=O (centres undefined)	54.9*	-17.5	-0.5	-9.8	2.2	-13.1	2.1%
COc1ccc(C2NCc3ccc4c(c3-n3cccc32)OCO4)cc1O (centres undefined)	2.0	-36.3*	4.6	-2.9	54.6*	/	/
Cc1cccc(-n2nc(C)c3c2NC(=O)CSC3c2ccccc2Cl)c1 (centres undefined)	-3.9	0.7	0.5	-1.4	-0.9	/	/
O=C1NC(=O)N(c2cccc(Cl)c2)C(=O)/C1=C\c1ccc(Sc2nc3ccccc3[nH]2)o1	22.3	-5.3	47.2*	2.5	63.5*	7.4	?
CC(C)N1CCN(Cc2c[nH]c3ccccc23)CC1CCO (centres undefined)	58.1*	1.7	1.1	3.2	3.1	-1.2	5.1%
CCNC(=O)[C@H]1O[C@@H](n2cnc3c(N)ncnc32)[C@H](O)[C@@H]1O	44.7*	-12.5	0.5	-0.8	0.6	?	-0.6%
CCNC(=O)NC(=O)C(C)OC(=O)c1c(C)nn(Cc2ccccc2)c1Cl (centres undefined)	8.5	5.9	0.0	-0.6	2.2	/	/
COCCNC(=O)Cn1cc(/C=C2\C(=O)NC(=O)N(c3ccccc3F)C2=O)c2ccccc21	-2.0	4.4	1.3	-3.9	1.7	/	/
CCOc1ccc(N2C(=O)NC(=O)/C(=C\c3ccc(N4CCCCC4)o3)C2=O)cc1	5.7	-0.1	31.3*	2.1	85.3*	-4.3	23.1µM*
CCC1(C)OC(c2ccccc2)=C/C(=C/C=C2C(=O)NC(=O)NC2=O)O1 (centres undefined)	-4.2	-6.6	41.1*	-5.0	108.1*	-2.7	?
COc1ccc(-n2c(-c3ccccc3Br)nc3ccccc3c2=O)cc1	47.8*	-16.9	0.4	3.3	-0.5	-6.7	1.8%
CC(C(=O)c1ccccc1)N1C(=O)c2ccccc2C1=O (centres undefined)	0.3	2.1	-0.5	-0.9	0.2	/	/
COc1ccc(-c2nc3ccccc3c(=O)n2-c2ccc(OC)cc2)cc1	0.6	3.5	-1.1	-1.2	-0.8	/	/
Cc1ccc2c(c1)C1CN(C)CCC1N2C(=O)CCCN1C(=O)c2cccc3cccc(c23)C1=O (centres undefined)	6.1	-49.3*	0.1	-16.3	1.2	/	/
Cc1nc2cc(C(F)(F)F)ccc2n1C1CCN(Cc2nnnn2CCc2ccccc2)CC1	0.8	-15.2	0.7	1.8	1.1	/	/
O=C(C(Cc1ccccc1)NS(=O)(=O)c1cccc2nsnc12)N1CCC2(CC1)OCCO2 (centres undefined)	-3.3	3.5	0.7	-3.3	2.3	/	/
COc1ccc(C)cc1NC(=O)N(Cc1ccc2c(c1)OCO2)C1CCN(Cc2ccccc2)CC1	20.9	4.3	0.1	1.6	2.0	/	/
Cc1cc(OCC(=O)N2CCN(CCc3ccncc3)CC2)ccc1Cl	-2.5	7.2	-0.2	-0.9	7.6	/	/
C=C(C=O)CC1CC(O)[C@]2(C)OC3C[C@@H]4OC5C[C@]6(C)O[C@]7(C)CCC8OC9C[C@]%10(C)OC(/C(C)=C\CO)C(O)CC%10OC9CC(C)C8OC7CC6O[C@]5(C)C/C=C\C4OC3CC2O1 (some centres undefined)	5.9	2.7	0.6	-7.3	0.6	/	/
O=C1C2CCCC1C(N1CCCCC1)CC2 (centres undefined)	5.2	4.8	1.1	-9.4	2.6	/	/
Nc1ccc2cc(Br)ccc2c1	0.9	-31.1*	0.2	-3.2	0.9	/	/
CC1CCCCN1C(=O)c1ccc(N2CC3CC(C2)c2cccc(=O)n2C3)c([N+](=O)[O-])c1 (centres undefined)	-5.2	2.1	-0.7	0.7	0.8	/	/
C=CCn1c(O)c(C=Nc2ccc(OC)cc2C)c(=O)[nH]c1=O	0.9	-4.6	28.7	-4.3	0.5	-2.0	-0.3%
